JMJD2E inh = JMJD2E (human) inhibition; JMJD2E catalytic domain, FDH-coupled NADH fluorescence (FDH is formaldehyde dehydrogenase); B2RXH2; 230,000 compounds, 1.6% hits; AID 2147; Potency, µM (titrated, usually from 57.1 µM), for the others: at the highest dose activity change, negative = inhibition, usual class: inhibitors; active = well fitted inhibition curve with a large enough effect, not every such curve was filed as active; inconclusive = small, poorly fitted or top-dose-only effect, or another doubt; inactive = no such curve, though single readings can be large or run the other way;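 also: potency is read from the fitted curve at half-maximal effect; 0% = wells with enzyme and -100% = buffer wells without enzyme; nearly all actives have a fitted effect of over 50% in size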
Target sequence (B2RXH2 1-337 limits assumed): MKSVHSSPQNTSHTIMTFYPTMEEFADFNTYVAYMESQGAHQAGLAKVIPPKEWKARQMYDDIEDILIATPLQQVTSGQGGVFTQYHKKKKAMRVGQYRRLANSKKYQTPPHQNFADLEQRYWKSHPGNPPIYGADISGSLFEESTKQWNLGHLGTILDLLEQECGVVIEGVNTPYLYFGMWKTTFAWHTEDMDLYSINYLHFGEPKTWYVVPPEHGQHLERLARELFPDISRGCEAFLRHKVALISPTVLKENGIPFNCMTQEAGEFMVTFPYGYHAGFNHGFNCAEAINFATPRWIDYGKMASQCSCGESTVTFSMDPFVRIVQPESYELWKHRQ
Tau ThT inhib = blocks human tau fibril formation measured by thioflavin T. Potency, µM (doses to about 57.4 µM), inactives show at the highest dose activity, negative = inhibition, most hits filed as inhibitors. P10636. recombinant tau K18 P301L, heparin-induced fibrillization, ThT fluorescence. 270,000 compounds, 2.1% hits; also: potency is read from the fitted curve at half-maximal effect; nearly all actives have a fitted effect of over 55% in size
Target sequence (P10636 561-689 P618L limits assumed): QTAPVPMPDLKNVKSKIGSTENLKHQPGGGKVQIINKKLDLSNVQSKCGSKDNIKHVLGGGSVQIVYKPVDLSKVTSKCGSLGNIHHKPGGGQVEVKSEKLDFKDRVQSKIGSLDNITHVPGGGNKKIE
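K18 P301L tau (15 uM + 0.24 uM Alexa 594-tagged), heparin 20 uM, NaOAc pH 7, 6 h 37 C; ThT 30 uM, 1 h RT, ex 450/em 510 nm.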
Tau FP inhib = inhibitors of human tau fibril formation; K18 P301L tau heparin fibrillization, Alexa594 FP, 6 h; Potency, µM (doses to about 57.7 µM), for inactives: at the highest dose activity, negative = inhibition, usual class: inhibitors; 280,000 compounds, 0.39% hits; also: potency is read from the fitted curve at half-maximal effect; nearly all actives have a fitted effect of over 55% in size
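Heparin (20 uM) drove fibril formation of recombinant tau K18 P301L, 15 uM unlabeled with 0.24 uM Alexa 594 label, for 6 hr at 37 C in 100 mM sodium acetate pH 7. Fluorescence polarization (555/632 nm) read 1 hr after 30 uM ThT.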
Tau fluor cs = counter-screen for tau fibril formation inhibitors; tau K18 P301L Alexa594 fluorescence, heparin fibrillization; Potency, µM (doses to about 57.7 µM), for inactives: at the highest dose activity change, negative = decrease; 280,000 compounds, 0.93% hits; also: potency is read from the fitted curve at half-maximal effect; nearly all actives have a fitted effect of over 55% in size
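Human tau K18 P301L (15 uM unlabeled, 0.24 uM Alexa 594-labeled) in 100 mM sodium acetate pH 7 with 20 uM heparin, 6 hr at 37 C. ThT 30 uM added, 1 hr ambient; Alexa 594 FP and total fluorescence read at 555/632 nm.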
Coupling enz = counter-screen for Giardia aldolase inhibitors: coupling enzyme system | coupling enzyme system counterscreen, AmpLite Red fluorescence | activity change, negative = inhibition, % at 58.2 µM, hits read low | 290,000 compounds, 0.67% hits; in the data active = activity change below about -30%
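Counterscreen of the coupled detection system alone, without aldolase: glyceraldehyde-3-phosphate coupling enzymes plus AmpLite Red readout. Compounds at 57.5 uM final, 10 min RT preincubation, 20 min RT reaction, fluorescence 525/598 nm.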
* marks the source's active call; other numbers are inactive results; u = inconclusive; x = not tested or not shown; ! = repeats disagree; [ ] = another dose, or the depositor's remark. Only some compounds are listed: those with a hit (about 3% of all), similar ones and a draw of the others. Unless noted, calls follow the shape of the dose curve; as a rule, active = well fitted curve in the direction sought with a large enough effect; inconclusive = small, poorly fitted or top-dose-only effect, or another doubt; inactive = no such curve, though single readings can be large; an effect the other way counts as inactive or inconclusive. Unless noted, % is scaled to controls: 0 for no effect and ±100 for the full control effect.

SMILES | JMJD2E inh | Tau ThT inhib | Tau FP inhib | Tau fluor cs | Coupling enz
COc1ccc(Nc2nc(-c3cccs3)cs2)c(OC)c1 | u | 11µM* | 11% | 16µM*[quencher] | -5
COC(=O)C(N)CS (configuration not stated) | -2% | 18µM* | u | -25% | -2
O=C(CN1CCN(Cc2ccc3c(c2)OCO3)CC1)Nc1ccc2c(c1)OCO2 | -2% | -6% | u | -7% | 1
CCNc1ccccc(-c2ccc3ccccc3n2)c1=O | -18% | u | 8% | -8% | -4
COc1ccc(Cl)cc1-c1ccc(C(=O)O)o1 | x | -5%[126 µM] | 5%[126 µM] | 0%[126 µM] | 13
CC12CCC(C(=O)NCc3ccccc3)(OC1=O)C2(C)C (configuration not stated) | -9% | 1% | -1% | 2% | 2
Oc1ccc(/C=N/N2CCCCC2)c(O)c1O | x | x | x | x | -53*
COc1cc(Nc2nc(SCc3ccccc3F)nc3ccccc23)cc(OC)c1 | x | u | 7.1µM* | u | x
C=C1CC[C@H](O)C/C1=C/C=C1\CCC[C@]2(C)[C@@H]([C@H](C)CCCC(C)(C)O)CC[C@@H]12 | -2% | -10% | 3% | -9% | 3
COc1ccc(/C=N/NC(=O)CNC(=O)COc2ccccc2)cc1 | 0% | -13% | 7% | -3% | 2
COc1ccc2nc3c(c([Si](C)(C)C(C)(C)C)c2c1)Cn1c-3cccc1=O | u | u | -12% | u | -1
CN(CC(=O)NCc1ccc(Cl)cc1)S(=O)(=O)c1ccc2[nH]c3c(c2c1)CCCC3 | x | 7% | 14% | u | x
CCOc1ccc(CNC(=O)CCC(=O)N2CC(C)Sc3ccccc32)cc1 (configuration not stated) | x | -8% | 7% | -11% | x
Cc1ccccc1Cn1cc(CCC(=O)NCc2cccc(Br)c2)c2ccccc21 | x | -2% | 9% | -18% | x
CCN(c1ccc(C)cc1C)S(=O)(=O)c1nnc(NC(=O)c2ccccc2OC)s1 | x | -10% | 2% | -3% | x
COC(=O)C(NS(N)(=O)=O)C(C)C (configuration not stated) | x | x | x | x | -1
CCS(=O)(=O)N1CCc2cc(C(=O)Nc3ccc(OC)c(Cl)c3)ccc21 | x | -10% | 12% | -9% | x
O=C(Nc1nnc(S(=O)(=O)N2CCCCC2)s1)c1ccc(Cl)cc1 | x | 2µM* | 4% | -27% | -14
COc1ccc(OC)c2[nH]c(=O)c(CCNS(=O)(=O)c3ccc(C)cc3)cc12 | u | -6% | 1% | -8% | -30*
Cc1nn(C(C)(C)C)c(OC(=O)C(C)(C)C)c1Sc1ccccc1 | x | -10% | -4% | -12% | x
Cc1cc2nc(-c3ccc(OCc4ccccc4F)cc3)cc(C(F)(F)F)n2n1 | x | -21% | -17% | -20% | x
CCOC(=O)c1cc2c(ccn2C)n1CC(=O)N1CCN(c2ccc(F)cc2)CC1 | -13% | -16% | 13% | -11% | -10
COCCN=c1scc(-c2ccco2)n1/N=C/c1ccc(O)c(O)c1O | 22µM* | 13µM* | 25µM* | u | -51*
O=c1cc(-c2cccc(O)c2O)oc2ccccc12 | 7.1µM* | 13µM* | 3% | u | -14
CCCCC[C@H](O)/C=C/[C@H]1OC(O)C[C@H](O)[C@@H]1C/C=C\CCCC(=O)O (some centres not stated) | -4% | -1% | -8% | -7% | -2
COc1ccc(OCC(=O)Nc2cccc(-c3nc4ccccc4[nH]3)c2)cc1 | u | u | u | 20µM*[quencher] | -2
Cc1ccc(Nc2nnc(SCC(=O)Nc3cccc(S(=O)(=O)N4CCCCC4)c3)s2)cc1 | 5% | -1% | -13% | 7.9µM*[quencher] | -3
Cc1cccc(C(=O)Nc2sc(-c3ccccc3)cc2C(=O)O)c1 | u | 14µM* | 14% | u | 2
O=C(Nc1cccc(C(F)(F)F)c1)Oc1ccc(Cl)c2cccnc12 | u | -15% | 20µM* | u | -10

Assay outcomes from PubChem BioAssay.
